Yp Topo-I inh: inhibitors of Yersinia pestis topoisomerase I. Y. pestis Topo-I cleavage product accumulation, plate reader. activity, % at 10 µM. actives 0.064% (n = 360,000); in the data active = activity above about 50%, passing the limit was not always enough
FadD28 FP inh: blocks FadD28 binding to the bisubstrate probe; fluorescence polarization; AID 588549; actives 0.22% (n = 360,000); inhibition, % at 12.5 µM; in the data active = inhibition above about 8.5%, passing the limit was not always enough
PfHsp40 yeast: rescue of PfHsp40-mediated yeast toxicity | S. cerevisiae expressing PfHsp40, growth rescue, ATP luminescence | growth rescue, % at 12.5 µM | actives 0.68% (n = 340,000); in the data active = growth rescue above about 28%, passing the limit was not always enough;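 note: yeast W303a lacking pdr1 and pdr3 grown in galactose medium; growth measured after three days at 30 °C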
Mtb UGM inh: inhibitors of M. tuberculosis UDP-galactopyranose mutase | purified UGM, fluorescence polarization probe displacement | AID 504406 | actives 0.06% (n = 320,000) | inhibition, % at 10 µM; in the data active = inhibition above about 10%, passing the limit was not always enough
Rv3671c protease: Rv3671c (M. tuberculosis) protease inhibition | P9WHR9 | actives 0.048% (n = 320,000) | AID 2606 | inhibition, % at 5.96 µM; in the data active = inhibition above about 38%;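 note: extracellular domain of Rv3671c used as enzyme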
Target sequence (P9WHR9 whole entry, looked up, the tested form may be a part): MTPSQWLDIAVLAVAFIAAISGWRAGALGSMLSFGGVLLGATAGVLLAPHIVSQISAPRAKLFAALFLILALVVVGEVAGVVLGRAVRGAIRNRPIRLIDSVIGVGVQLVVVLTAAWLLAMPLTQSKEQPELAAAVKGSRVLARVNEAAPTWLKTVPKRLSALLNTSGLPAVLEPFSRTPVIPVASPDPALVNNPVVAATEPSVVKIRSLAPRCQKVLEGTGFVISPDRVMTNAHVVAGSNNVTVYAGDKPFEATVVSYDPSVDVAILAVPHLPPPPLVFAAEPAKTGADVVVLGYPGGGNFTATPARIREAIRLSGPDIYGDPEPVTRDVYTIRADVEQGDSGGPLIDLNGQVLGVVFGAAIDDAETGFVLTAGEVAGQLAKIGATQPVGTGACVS
Mtb bLac sens: beta-lactam sensitization of Mtb H37Rv; M. tuberculosis H37Rv growth with meropenem, percent inhibition; inhibition, % at 25 µM; actives 0.27% (n = 330,000); call rule not given here;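 note: growth measured after seven days incubation then overnight dye step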
Hits are given with their value; ! = not active in a repeat. In the library only some 0.98% were active in any assay of this set; here they are far more common.

Screening COc1cc(OC)cc(N2C(=O)CC(N3CCC(C(=O)N4CCCCC4)CC3)C2=O)c1 (configuration not stated) returned Yp Topo-I inh inactive, FadD28 FP inh inactive, PfHsp40 yeast 67.2, Mtb UGM inh inactive and Mtb bLac sens inactive.
C[C@@]12C(=O)Nc3cc(F)c(F)cc3C(=O)N1[C@H]1c3ccccc3OC[C@@H]1[C@@H]2c1ccccc1 was read as Yp Topo-I inh inactive, FadD28 FP inh inactive and PfHsp40 yeast inactive.
Screening O=c1c2ccccc2c(-c2ccc(O)cc2)nn1-c1cccc(C(F)(F)F)c1 returned Yp Topo-I inh inactive, FadD28 FP inh inconclusive, PfHsp40 yeast 239.9, Mtb UGM inh inactive, Rv3671c protease inactive and Mtb bLac sens inactive.
`CCOC(=O)N(C)C[C@@H]1OCc2cnnn2CCCC(=O)N([C@H](C)CO)C[C@@H]1C` gave Yp Topo-I inh inactive and FadD28 FP inh inactive.
CS(=O)(=O)c1ccc2nc(NC(=O)c3ccc(NS(=O)(=O)c4ccc(F)c(F)c4)cc3)sc2c1 was read as Yp Topo-I inh inactive, FadD28 FP inh inactive, PfHsp40 yeast inactive, Mtb UGM inh inactive, Rv3671c protease inactive and Mtb bLac sens inactive.
For CN(Cc1c(F)cccc1Cl)C(=O)c1ccc(COc2ccccc2)cc1 the results were Yp Topo-I inh 55, FadD28 FP inh inactive, PfHsp40 yeast inactive, Mtb UGM inh inactive, Rv3671c protease inactive and Mtb bLac sens inactive.
`CC(=O)NC(c1ccc(C)cc1)c1cc(Cl)c2cccnc2c1O` (configuration not stated) gave Yp Topo-I inh inactive, FadD28 FP inh inactive, PfHsp40 yeast inactive, Mtb UGM inh inactive and Mtb bLac sens inactive.
For COc1ccc(Cl)cc1C(=O)OCC(=O)N(CC(C)C)c1c(N)n(Cc2ccccc2)c(=O)[nH]c1=O the results were Yp Topo-I inh inactive, FadD28 FP inh inactive, PfHsp40 yeast inactive, Mtb UGM inh inactive, Rv3671c protease inactive and Mtb bLac sens inactive.
`CCc1ccc(OCc2n[nH]c(=S)n2Cc2ccccc2)cc1` gave Yp Topo-I inh inactive, FadD28 FP inh inactive, PfHsp40 yeast 101, Mtb UGM inh inactive, Rv3671c protease inactive and Mtb bLac sens inactive.
Screening COc1ccc(NC(=O)[C@H](C)NS(=O)(=O)c2ccc(NC(C)=O)cc2)cc1Cl returned Yp Topo-I inh inactive and FadD28 FP inh inactive.
Screening CCCN1CCN(CCCNC(=O)CN2C(=O)COc3ccc(C(C)(C)C)cc32)CC1 returned Yp Topo-I inh inactive and FadD28 FP inh inactive.
For N/C(Cc1ccc(Cl)cc1Cl)=N\OC(=O)c1ccc(Br)o1 the results were Yp Topo-I inh inactive, FadD28 FP inh inactive, PfHsp40 yeast 572, Mtb UGM inh inactive, Rv3671c protease inactive and Mtb bLac sens inactive.
`Clc1cccc(CSc2ncn(-c3ccccc3)n2)c1` gave Yp Topo-I inh inactive, FadD28 FP inh inactive, PfHsp40 yeast 31, Mtb UGM inh inactive, Rv3671c protease inactive and Mtb bLac sens inactive.
Screening CCC(C)n1ncn(-c2ccc(N3CCN(c4ccc(OCC5COC(Cn6cncn6)(c6ccc(Cl)cc6Cl)O5)cc4)CC3)cc2)c1=O (configuration not stated) returned Yp Topo-I inh inactive, FadD28 FP inh inactive, PfHsp40 yeast 181.2!, Mtb UGM inh inactive, Rv3671c protease inactive and Mtb bLac sens inactive.
COc1ccc(CNC(=O)c2[nH]c(C)c(C(C)=O)c2C)cc1 was read as Yp Topo-I inh inactive, FadD28 FP inh inactive, PfHsp40 yeast inactive, Mtb UGM inh inactive, Rv3671c protease inactive and Mtb bLac sens inactive.
COc1ccc(C(C)(C)C)cc1NC(=O)COC(=O)c1ccc([N+](=O)[O-])o1 was read as Yp Topo-I inh inactive, FadD28 FP inh inactive, PfHsp40 yeast 531.6, Mtb UGM inh inactive, Rv3671c protease inactive and Mtb bLac sens inactive.
C/C(=N\N=C(/N)SC1CC(=O)N(c2ccc(Cl)c(Cl)c2)C1=O)c1cccs1 (configuration not stated) was read as Yp Topo-I inh inactive, FadD28 FP inh inactive, PfHsp40 yeast 37, Mtb UGM inh inactive, Rv3671c protease inactive and Mtb bLac sens inactive.
`COc1cccc2c1C(=O)c1c(O)c3c(c(O)c1C2=O)C[C@@](O)(C(=O)CO)C[C@@H]3OC1CC(N)C(O)C(C)O1` (some centres not stated) gave Yp Topo-I inh inactive, FadD28 FP inh 53 and PfHsp40 yeast inactive.
Screening COc1cc2c(cc1OC)C(=O)N1[C@H]3c4ccccc4OC[C@@H]3[C@H](c3ccccc3)[C@]1(C)C(=O)N2 returned Yp Topo-I inh inactive, FadD28 FP inh inactive, PfHsp40 yeast 63, Mtb UGM inh inactive, Rv3671c protease inactive and Mtb bLac sens inactive.
Cc1ccc(NC(=O)C2C(C(=O)O)C3C=CC2C32CC2)cc1 (configuration not stated) was read as Yp Topo-I inh inactive, FadD28 FP inh inactive, PfHsp40 yeast inactive, Mtb UGM inh inactive, Rv3671c protease inactive and Mtb bLac sens inactive.
Screening Cc1oc(/N=C/c2ccccc2)c(C#N)c1C returned Yp Topo-I inh inactive, FadD28 FP inh inactive, PfHsp40 yeast inactive, Mtb UGM inh inactive and Mtb bLac sens inactive.
C[C@@H]1CN([C@H](C)CO)C(=O)c2cc(NC(=O)Nc3ccc(F)cc3)ccc2O[C@H]1CN(C)C(=O)Nc1ccc(C(F)(F)F)cc1 was read as Yp Topo-I inh inactive, FadD28 FP inh inactive, PfHsp40 yeast 47.5, Mtb UGM inh inactive, Rv3671c protease inactive and Mtb bLac sens inactive.
Screening CCNC(=O)C1(C)CCN(C(=O)c2ccccc2F)C1 (configuration not stated) returned Yp Topo-I inh inactive and FadD28 FP inh inactive.
Screening Cc1onc(-c2ccccc2)c1C(=O)NC(=S)NNC(=O)c1ccccc1O returned Yp Topo-I inh inactive, FadD28 FP inh inactive, PfHsp40 yeast inconclusive, Mtb UGM inh inactive, Rv3671c protease inactive and Mtb bLac sens inactive.
Screening Cc1onc(-c2ccccc2)c1C(=O)NC(=S)NNC(=O)c1ccc(O)cc1O returned Yp Topo-I inh inactive, FadD28 FP inh inactive, PfHsp40 yeast 247.8, Mtb UGM inh inactive, Rv3671c protease inactive and Mtb bLac sens inconclusive.
Screening Cc1ccc(CNC(=O)[C@]2(C)CCC[C@@]3(C)C4CC[C@@]5(C)C[C@]4(CCC32)CC5=O)cc1 (some centres not stated) returned Yp Topo-I inh inactive, FadD28 FP inh inactive, PfHsp40 yeast 95, Mtb UGM inh inactive, Rv3671c protease inactive and Mtb bLac sens inactive.
C#CCOCCOCCOCCNc1nc(N2CCN(C(=O)CCCCCCCCCCNC(=O)[C@H]([C@@H](C)CC)n3cc(CCCCCN)nn3)CC2)nc(N2CCN(C(=O)CCCCCCCCCCNC(=O)[C@H]([C@@H](C)CC)n3cc(CCCCN=C(N)N)nn3)CC2)n1 was read as Yp Topo-I inh 105, FadD28 FP inh inactive, PfHsp40 yeast 69, Mtb UGM inh inactive, Rv3671c protease inactive and Mtb bLac sens inactive.
Screening O=C(O)c1ccccc1NS(=O)(=O)c1ccc(N/N=C/c2ccc(O)c(O)c2)c([N+](=O)[O-])c1 returned Yp Topo-I inh inactive, FadD28 FP inh 53 and PfHsp40 yeast inactive.
Screening CCOC(=O)NC(=O)CSc1nc2ccccc2[nH]1 returned Yp Topo-I inh inactive, FadD28 FP inh inactive, PfHsp40 yeast inactive, Mtb UGM inh inactive, Rv3671c protease inactive and Mtb bLac sens inactive.
C#CCN(C[C@H]1[C@H](OC(=O)NCC2CCCCC2)[C@H](OC(=O)NCC2CCCCC2)C[C@@H](C(=O)OC)[C@H]1C(=O)OC)S(=O)(=O)c1ccc(C)cc1 was read as Yp Topo-I inh inactive and FadD28 FP inh inactive.

Compound activity (PubChem BioAssay)
